# Values joined by “and” are separate entries in the source; they are usually repeats but may differ in a detail not shown here. Equal values may be shown once. Unmarked numbers belong to inactive results. Results filed as inconclusive are left out. Entries that show only a call come without a potency. Where a structure was tested more than once in an assay, its records may differ in their call. Active and inactive are the calls of the source. Unless noted, the call rests on the fitted dose curve.
# What was measured:
# [1] = target: Androgen receptor (Homo sapiens) (UniProt P10275); assay: qHTS assay to identify small molecule antagonists of the androgen receptor (AR) signaling pathway (AID 743035; active means well fitted inhibition curve with a large enough effect in the signal ratio in the repeat runs, not every such curve was filed as active; the % refers to the signal ratio; further: potency means the concentration at half of the fitted maximal effect)
# Summary of the method: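 Quantitative HTS of the Tox21 10K library used HEK293 AR-UAS-bla cells stimulated with R1881 alongside compound for 16 h at 37C, followed by beta-lactamase FRET detection (LiveBLAzer B/G, 2 h, RT).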
# [2] = target: Androgen receptor (Homo sapiens) (UniProt P10275); assay: qHTS assay to identify small molecule agonists of the androgen receptor (AR) signaling pathway using the MDA cell line (AID 743040; active means well fitted curve in the direction sought with a large enough effect in the repeat runs; an effect the other way counts as inactive or inconclusive; further: nearly all actives have a fitted effect of over 20% in size; further: potency means the concentration at half of the fitted maximal effect)
# Summary of the method: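 Luciferase agonist assay: 16 h compound exposure at 37C without CO2 in MDA-kb2 AR-luc cells, whose MMTV promoter responds to both AR and GR. Luminescence measured after 30 min room-temperature incubation with ONE-Glo.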
# [3] = target: Androgen receptor (Homo sapiens) (UniProt P10275); assay: qHTS assay to identify small molecule antagonists of the androgen receptor (AR) signaling pathway using the MDA cell line (AID 743042; active means well fitted curve in the direction sought with a large enough effect in the repeat runs; an effect the other way counts as inactive or inconclusive; further: nearly all actives have a fitted effect of over 55% in size; further: potency means the concentration at half of the fitted maximal effect)
# Summary of the method: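 Antagonist mode: compounds plus R1881 agonist added to MDA-kb2 AR-luc cells, incubated 16 h at 37C. Luciferase reporter luminescence quantified, with multiplexed CellTiter-Fluor readout for cell viability.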
# [4] = target: Glucocorticoid receptor (Homo sapiens) (UniProt P04150); assay: qHTS assay to identify small molecule antagonists of the glucocorticoid receptor (GR) signaling pathway (AID 720692; active means well fitted inhibition curve with a large enough effect in the signal ratio in the repeat runs, not every such curve was filed as active; the % refers to the signal ratio; further: potency means the concentration at half of the fitted maximal effect)
# Summary of the method: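 Quantitative HTS in antagonist format: HeLa cells expressing endogenous GR and a stably integrated GRE-bla reporter, stimulated with 5 nM dexamethasone (final) alongside test compounds for 18 h.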
# [5] = target: Androgen receptor (Homo sapiens) (UniProt P10275); assay: qHTS assay to identify small molecule agonists of the androgen receptor (AR) signaling pathway (AID 743036; active means well fitted activation curve with a large enough effect in the signal ratio in the repeat runs, with a control signal flat, not every such curve was filed as active; the % refers to the signal ratio; further: potency means the concentration at half of the fitted maximal effect)
# Summary of the method: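 Agonist activity was scored by beta-lactamase reporter fluorescence in stably transfected HEK293 cells exposed to compounds for 16 h at 37C and 5% CO2. Substrate loading took 2 h at room temperature.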
# [6] = Caspase-3/7 induction in HepG2 cells by small molecules, qHTS assay (AID 1346978; active means well fitted curve in the direction sought with a large enough effect in the repeat runs; an effect the other way counts as inactive or inconclusive; further: nearly all actives have a fitted effect of over 15% in size)
# Summary of the method: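 Caspase-3/7 induction was measured by Caspase-Glo 3/7 luminescence (30 min, room temperature) after a 17 hr compound exposure of wild-type HepG2 cells seeded at 2,000 per well and pre-incubated 5 hr.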
# [7] = target: Acetylcholinesterase (Homo sapiens) (UniProt P22303); assay: Acetylcholinesterase (AChE) small molecule antagonists: colormetric cell-based qHTS assay (AID 1347395); further: nearly all actives have a fitted effect of over 30% in size; further: potency means the concentration at half of the fitted maximal effect
# Summary of the method: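 Quantitative HTS in attached SH-SY5Y cells: 30 min compound exposure, then 90 min with acetylthiocholine and DTNB at 37 C; colour from thiocholine reports AChE activity.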
# [8] = target: Acetylcholinesterase (Homo sapiens) (UniProt P22303); assay: Acetylcholinesterase (AChE) small molecule antagonists: enzyme-based qHTS assay (AID 1347397); details: Potency: AChE enzyme activity inhibition; outcome: AChE enzyme activity inhibition; further: nearly all actives have a fitted effect of over 55% in size
# Summary of the method: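 Colorimetric DTNB readout of acetylthiocholine hydrolysis, 10 min at room temperature, after 30 min room-temperature exposure of 50 mU/mL recombinant human enzyme to compound; DMSO vehicle control.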
# [9] = target: Acetylcholinesterase (Homo sapiens) (UniProt P22303); assay: Acetylcholinesterase (AChE) small molecule antagonists: fluorescence cell-based qHTS assay (AID 1347398); details: Potency: AChE activity; outcome: AChE activity; further: nearly all actives have a fitted effect of over 50% in size
# Summary of the method: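 Cellular AChE activity read as thiocholine from acetylthiocholine hydrolysis, detected by Thiolite Green fluorescence at 490/520 nm after 40 min at room temperature. Compounds were pre-incubated 30 min at 37 C on adherent SH-SY5Y cells.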
# [10] = target: Acetylcholinesterase (Homo sapiens) (UniProt P22303); assay: Acetylcholinesterase (AChE) small molecule antagonists: enzyme-based qHTS assay with human liver microsomes (AID 1347399); details: Potency: qHTS inhibition; outcome: qHTS inhibition; further: nearly all actives have a fitted effect of over 60% in size
# Summary of the method: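 Recombinant human AChE (50 mU/mL in the enzyme mix) and human liver microsomes (0.25 mg/mL final) were preincubated with compound and NADPH (0.25 mg/mL final) for 30 min at 37 C. Acetylthiocholine/DTNB was then added; thiocholine was read colorimetrically after 10 min at room temperature.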
# [11] = target: Nuclear receptor subfamily 1 group I member 2 (Homo sapiens) (UniProt O75469); assay: CYP3A4 induction through human pregnane X receptor (PXR) by small molecules, qHTS assay (AID 1346984; active means well fitted curve in the direction sought with a large enough effect in the repeat runs; an effect the other way counts as inactive or inconclusive; further: nearly all actives have a fitted effect of over 40% in size)
# Summary of the method: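 Induction measured in HepG2-based DPX-2 cells co-expressing human PXR and a CYP3A4 promoter-driven luciferase. After a 24-hour compound exposure, cells received CYP3A4 luciferin substrate at 3uM final for 3 hours, and light output was then recorded.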
# [12] = target: Nuclear receptor subfamily 1 group I member 2 (Homo sapiens) (UniProt O75469); assay: Human pregnane X receptor (PXR) activation by small molecules, qHTS assay (AID 1346985; active means well fitted curve in the direction sought with a large enough effect in the repeat runs; an effect the other way counts as inactive or inconclusive; further: nearly all actives have a fitted effect of over 40% in size)
# Summary of the method: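 DPX-2 cells (HepG2 co-transfected with a PXR response element and a CYP3A4-promoter luciferase construct) were seeded at 2,000 per well, rested 5 hr at 37C, then exposed to DMSO-dissolved compounds for 24 hr. Activation was read as luciferase luminescence.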
# [13] = qHTS assay for small molecule activators of the heat shock response signaling pathway (AID 743210; active means well fitted activation curve with a large enough effect in the signal ratio in the repeat runs, with a control signal flat, not every such curve was filed as active; the % refers to the signal ratio; further: series mostly up to about 63 µM)
# Summary of the method: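 Compound exposure lasted 5 h at 37 C in HeLa cells carrying a heat-shock-element-driven beta-lactamase reporter. Read-out: fluorescence intensity after 2.5 h room-temperature loading with LiveBLAzer B/G FRET substrate.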
# Chain of Acetylcholinesterase (Homo sapiens) (P22303 whole entry, looked up): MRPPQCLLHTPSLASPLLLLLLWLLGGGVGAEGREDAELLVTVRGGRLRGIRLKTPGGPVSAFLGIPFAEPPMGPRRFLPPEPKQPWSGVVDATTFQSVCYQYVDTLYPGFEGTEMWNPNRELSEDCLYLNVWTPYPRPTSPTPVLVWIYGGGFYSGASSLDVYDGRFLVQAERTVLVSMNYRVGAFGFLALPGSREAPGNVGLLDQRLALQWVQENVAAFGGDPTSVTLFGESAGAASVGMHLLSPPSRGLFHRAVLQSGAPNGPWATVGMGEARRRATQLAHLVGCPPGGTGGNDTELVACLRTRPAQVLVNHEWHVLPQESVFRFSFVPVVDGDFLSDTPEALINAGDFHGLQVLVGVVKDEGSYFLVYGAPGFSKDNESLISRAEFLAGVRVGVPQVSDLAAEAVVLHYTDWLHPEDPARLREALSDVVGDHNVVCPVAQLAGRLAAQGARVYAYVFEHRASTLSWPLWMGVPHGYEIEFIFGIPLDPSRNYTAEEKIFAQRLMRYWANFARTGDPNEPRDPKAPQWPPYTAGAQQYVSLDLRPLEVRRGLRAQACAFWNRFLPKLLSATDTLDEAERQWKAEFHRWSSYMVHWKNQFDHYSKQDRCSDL
# Chain of Glucocorticoid receptor (Homo sapiens) (P04150 whole entry, looked up): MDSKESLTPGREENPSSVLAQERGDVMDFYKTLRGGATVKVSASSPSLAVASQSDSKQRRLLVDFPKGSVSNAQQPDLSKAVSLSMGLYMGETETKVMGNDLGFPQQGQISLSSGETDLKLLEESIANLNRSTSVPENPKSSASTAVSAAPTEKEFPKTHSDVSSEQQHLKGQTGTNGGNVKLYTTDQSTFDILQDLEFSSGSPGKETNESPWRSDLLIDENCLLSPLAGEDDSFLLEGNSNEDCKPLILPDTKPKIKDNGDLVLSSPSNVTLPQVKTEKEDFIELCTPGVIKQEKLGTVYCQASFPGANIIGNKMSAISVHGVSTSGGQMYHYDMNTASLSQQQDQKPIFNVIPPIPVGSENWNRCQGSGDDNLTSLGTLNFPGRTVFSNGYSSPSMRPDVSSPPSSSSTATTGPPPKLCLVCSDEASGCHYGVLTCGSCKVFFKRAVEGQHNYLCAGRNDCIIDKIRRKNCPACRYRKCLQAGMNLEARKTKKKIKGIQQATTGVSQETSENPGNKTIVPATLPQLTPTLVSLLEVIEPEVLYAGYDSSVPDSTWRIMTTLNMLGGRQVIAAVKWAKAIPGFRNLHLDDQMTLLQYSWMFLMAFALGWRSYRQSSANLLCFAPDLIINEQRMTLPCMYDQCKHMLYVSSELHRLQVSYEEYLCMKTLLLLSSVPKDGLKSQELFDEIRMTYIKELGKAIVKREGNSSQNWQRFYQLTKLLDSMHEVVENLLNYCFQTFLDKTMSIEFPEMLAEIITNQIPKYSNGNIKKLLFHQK
# Chain of Androgen receptor (Homo sapiens) (P10275 whole entry, looked up): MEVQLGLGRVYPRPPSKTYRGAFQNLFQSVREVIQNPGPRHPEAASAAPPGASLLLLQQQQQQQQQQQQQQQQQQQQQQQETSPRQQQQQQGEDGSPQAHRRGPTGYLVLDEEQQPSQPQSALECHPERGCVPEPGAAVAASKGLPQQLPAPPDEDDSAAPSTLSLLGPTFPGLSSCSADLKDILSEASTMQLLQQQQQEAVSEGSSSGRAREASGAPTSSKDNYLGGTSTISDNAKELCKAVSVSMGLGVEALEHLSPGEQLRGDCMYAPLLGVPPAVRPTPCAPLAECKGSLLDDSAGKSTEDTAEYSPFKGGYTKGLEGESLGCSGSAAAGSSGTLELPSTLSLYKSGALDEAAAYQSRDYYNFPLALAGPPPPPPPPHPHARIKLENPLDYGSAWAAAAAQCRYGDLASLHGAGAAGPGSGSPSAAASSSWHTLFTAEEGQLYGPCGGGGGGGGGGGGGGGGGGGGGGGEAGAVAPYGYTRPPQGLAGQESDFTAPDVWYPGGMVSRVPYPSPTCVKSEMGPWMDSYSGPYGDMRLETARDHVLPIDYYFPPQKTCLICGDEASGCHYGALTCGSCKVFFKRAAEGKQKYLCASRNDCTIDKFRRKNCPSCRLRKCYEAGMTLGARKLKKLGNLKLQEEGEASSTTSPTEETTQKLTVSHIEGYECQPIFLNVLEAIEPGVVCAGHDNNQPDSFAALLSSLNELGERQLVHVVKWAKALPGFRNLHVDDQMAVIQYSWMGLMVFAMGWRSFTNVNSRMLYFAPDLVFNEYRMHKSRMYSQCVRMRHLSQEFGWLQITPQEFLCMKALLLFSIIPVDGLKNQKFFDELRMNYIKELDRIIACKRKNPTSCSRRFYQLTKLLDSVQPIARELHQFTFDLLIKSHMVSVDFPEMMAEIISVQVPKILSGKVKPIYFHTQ
smiles,measurement,setting,value
C[C@]12CC[C@@H]3c4ccc(OC(=O)N(CCCl)CCCl)cc4CC[C@H]3[C@@H]1CC[C@@H]2OP(=O)(O)O,Potency,[1],10.7 µM (active) and 19 µM (active)
same,Potency,[2],5.31 µM (active) and 10.6 µM (active)
same,Potency,[3],inactive
CCCCCc1cc(O)c2c(c1)OC(C)(C)c1ccc(C)cc1-2,Potency,[1],16.9 µM (active)
same,Potency,[2],inactive
CC[C@H]1[C@@H]2C[C@H]3[C@@H]4N(C)c5ccccc5[C@]45C[C@@H](C2[C@H]5O)N3[C@@H]1O (some centres not stated),Potency,[4],inactive
Oc1cc[c]([Hg][Cl])cc1,Potency,[1],19 µM (active)
same,Potency,[2],inactive
same,Potency,[3],8.41 µM (active) and 5.96 µM (active)
COC(=O)[C@H]1[C@@H](OC(=O)c2ccccc2)C[C@@H]2CC[C@H]1N2C,Potency,[1],inactive
same,Potency,[5],inactive
same,Potency,[2],inactive
same,Potency,[3],inactive
N#CC(C#N)=Cc1cc(O)c(O)c(O)c1,Potency,[2],inactive
same,Potency,[3],inactive
CC1(C)C(C=C(Cl)Cl)C1C(=O)OCc1cccc(Oc2ccccc2)c1 (configuration not stated),Potency,[6],inactive
same,Potency,[7],inactive
same,Potency,[8],inactive
same,Potency,[9],inactive
same,Potency,[10],inactive
C[C@]12CCC(=O)C[C@@H]1CC[C@@H]1[C@@H]2CC[C@@]2(C)[C@H]1CC[C@]2(C)O,Potency,[4],8.49 µM (active)
COc1ccc(C)cc1N,Potency,[6],inactive
same,Potency,[7],inactive
same,Potency,[8],inactive
same,Potency,[9],inactive
same,Potency,[10],inactive
C=C(C)C(=O)OCCOc1ccccc1,Potency,[7],inactive
same,Potency,[8],inactive
NCCNCCNCCNCCN,Potency,[7],79.3 µM (active)
same,"activity, negative = inhibition",[7],4.34% [at 10.5 µM]
same,Potency,[8],inactive
same,"activity change, negative = inhibition",[9],0.135% [at 10.5 µM]
same,Potency,[10],inactive
COC(=O)[C@]12CCC(C)(C)C[C@H]1[C@H]1C(=O)C=C3[C@@]4(C)C=C(C#N)C(=O)C(C)(C)[C@@H]4CC[C@@]3(C)[C@]1(C)CC2,Potency,[2],inactive
same,Potency,[3],2.37 µM (active)
CCOC(=O)C1(c2ccccc2)CCCN(C)CC1 (configuration not stated),Potency,[4],inactive
C[C@]12C[C@H]3S[C@H]3C[C@@H]1CC[C@@H]1[C@@H]2CC[C@]2(C)[C@@H](O)CC[C@@H]12,Potency,[5],0.0032 µM (active)
same,Potency,[2],0.3 nM (active)
same,Potency,[3],inactive
same,Potency,[11],inactive
same,Potency,[12],inactive
Cc1ccc(C)cc1,Potency,[6],inactive
same,Potency,[7],inactive
same,Potency,[8],inactive
same,Potency,[9],inactive
same,Potency,[10],inactive
C[C@@H]1[C@H](O)[C@@H](C)/C=C/C=C/CC/C=C/C=C/C=C/C=C/[C@H](O[C@H]2O[C@@H](C)[C@H](O)[C@@H](N)[C@H]2O)CC2O[C@](O)(C[C@@H](O)[C@H](O)CC[C@@H](O)C[C@@H](O)C[C@@H](O)CC(=O)O[C@H]1C)C[C@H](O)[C@H]2C(=O)O,Potency,[1],inactive
same,Potency,[5],inactive
same,Potency,[2],inactive
same,Potency,[3],inactive
CNC(=O)Oc1ccc2c(c1)[C@]1(C)CCN(C)[C@@H]1N2C,Potency,[6],inactive
CCCSc1cc(OC)c(CCN)cc1OC,Potency,[1],6.55 µM (active)
same,Potency,[2],inactive
same,Potency,[3],inactive
Clc1ccc(C(Cn2ccnc2)OCc2csc3c(Cl)cccc23)c(Cl)c1 (configuration not stated),Potency,[4],inactive
same,Potency,[2],inactive
CC(=O)OC(C)=O,Potency,[13],inactive
same,Potency,[6],inactive
same,Potency,[7],inactive
same,Potency,[8],inactive
same,Potency,[9],inactive
same,Potency,[10],inactive
COc1cc2c(cc1OC)[C@@H]1CC(=O)[C@@H](CC(C)C)CN1CC2,Potency,[6],inactive
same,Potency,[7],inactive
same,Potency,[8],inactive
same,Potency,[9],inactive
same,Potency,[10],inactive
